From PubChem BioAssay (Tox21)
Values without a mark were called inactive. Inconclusive results are not listed. Where a call stands in place of a potency, no number is given. Calls of active or inactive are those of the source. Unless noted, the call rests on the fitted dose curve; in most records, active means well fitted curve in the direction sought with a large enough effect in the repeat runs; inconclusive means weak or mixed curves; inactive means no such curve, though single readings can be large; an effect the other way counts as inactive or inconclusive.

What was measured:
[1] = qHTS assay to identify small molecule antagonists of the TGF-beta/Smad signaling pathway - cell viability counter screen (AID 1346824); further: nearly all actives have a fitted effect of over 50% in size
Method in brief: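 SBE-bla HEK 293T cells, incubated overnight, then compound plus 0.25 ng/mL TGF-beta1 (stock added) for 5 hr at 37 C. Viability was read in the same wells by CellTiter-Glo luminescence after 30 min at room temperature.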

[2] = qHTS assay to identify small molecule agonists of the TGF-beta/Smad signaling pathway - cell viability counter screen (AID 1346829); further: top concentration of the series differs between compounds; nearly all actives have a fitted effect of over 45% in size
Method in brief: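 CellTiter-Glo luminescence readout; SBE-bla HEK 293T cells, overnight plating, compound 5 hr at 37 C/5% CO2, then bla substrate 2 hr RT, then CellTiter-Glo 30 min RT.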

[3] = qHTS assay to identify small molecule agonists of the TGF-beta/Smad signaling pathway (AID 1346859; active means well fitted activation curve with a large enough effect in the signal ratio in the repeat runs, not every such curve was filed as active; the % refers to the signal ratio; further: series mostly up to about 77 µM)
Method in brief: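 Reporter line: HEK 293T with stably integrated SBE-controlled beta-lactamase. Compound exposure lasts 5 hr at 37 C and 5% CO2; substrate loading follows for 2 hr at room temperature, with emission read at 460 and 530 nm.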

[4] = target: Thyrotropin-releasing hormone receptor (Homo sapiens) (UniProt P34981); experiment: qHTS assay to identify small molecule antagonists of the thyrotropin-releasing hormone receptor (TRHR) signaling pathway (AID 1346877; active means well fitted inhibition curve with a large enough effect in the repeat runs, not every such curve was filed as active; further: series mostly up to about 51 µM)
Method in brief: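 TRHR-expressing HEK293 cells were seeded, cultured 18 h at 37 °C, then loaded with calcium dye for 2 h. Compounds were pre-incubated 5 min at room temperature before 1 nM TRH (final) was added, and kinetic fluorescence was recorded for 3 min.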

[5] = Human pregnane X receptor (PXR) small molecule agonists, qHTS cell viability counter screen (AID 1346977); further: nearly all actives have a fitted effect of over 50% in size
Method in brief: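 Cytotoxicity counter screen run in the same wells as the PXR luciferase assay, using PXR-Luc HepG2 cells in charcoal-stripped serum medium. Viability: CellTiter-Fluor fluorescence after 24hr compound treatment.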

[6] = Caspase-3/7 induction in HepG2 cells by small molecules, qHTS assay (AID 1346978); further: nearly all actives have a fitted effect of over 15% in size
Method in brief: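 Wild-type HepG2 cells, 2,000/well, settled 5 hr at 37 C and 5% CO2, then compound-treated for 17 hr; caspase-3/7 activity read by luminescent Caspase-Glo 3/7 after 30 min at room temperature.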

[7] = Caspase-3/7 induction in CHO-K1 cells by small molecules, qHTS cell viability counter screen (AID 1346979); further: nearly all actives have a fitted effect of over 35% in size
Method in brief: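 Cytotoxicity counter screen run in parallel with the caspase-3/7 assay: CHO-K1 cells, 16hr compound treatment at 37C, then CellTiter-Fluor for 1hr before fluorescence reading.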

[8] = Caspase-3/7 induction in CHO-K1 cells by small molecules, qHTS assay (AID 1346980); further: nearly all actives have a fitted effect of over 15% in size
Method in brief: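 Wild-type CHO-K1 cells exposed to compounds for 17hr at 37 C, 5% CO2. Caspase-3/7 activity then measured by Caspase-Glo 3/7 luminescence after 30min at room temperature.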

[9] = Caspase-3/7 induction in HepG2 cells by small molecules, qHTS cell viability counter screen (AID 1346981); further: series mostly up to about 92 µM; nearly all actives have a fitted effect of over 30% in size
Method in brief: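 Wild-type HepG2 cells (2,000/well) were allowed to settle for 5 hr at 37 C, 5% CO2, then dosed with compounds in DMSO by pin transfer. After 16 hr at 37 C, CellTiter-Fluor was added and fluorescence read 1 hr later.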

[10] = target: Nuclear receptor subfamily 1 group I member 2 (Homo sapiens) (UniProt O75469); experiment: Human pregnane X receptor (PXR) small molecule agonists, qHTS assay (AID 1346982); further: nearly all actives have a fitted effect of over 35% in size; further: potency means the concentration at half of the fitted maximal effect
Method in brief: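 PXR-Luc HepG2 cells (CYP3A4 promoter-driven luciferase) were seeded in medium with 5% charcoal-stripped FBS, left 5 hr at 37 C, then exposed to compounds in DMSO for 24 hr. Luminescence was read after ONE-Glo addition.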

[11] = target: Cytochrome P450 2C19 (Homo sapiens) (UniProt P33261); experiment: Cytochrome P450 Family 2 Subfamily C Member 19 (CYP2C19) small molecule antagonists: luciferase reporter qHTS assay (AID 1671197); further: nearly all actives have a fitted effect of over 65% in size; further: potency means the concentration at half of the fitted maximal effect
Method in brief: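 Enzyme-substrate mix with proluciferin substrate (P450-Glo CYP2C19 system) preincubated with compounds 10 min at room temperature; NADPH regeneration solution added, 37C for 1 h; detection reagent stops reaction, luminescence read after 20 min. Ketoconazole positive control.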

[12] = target: Cytochrome P450 2C9 (Homo sapiens) (UniProt P11712); experiment: Cytochrome P450 Family 2 Subfamily C Member 9 (CYP2C9) small molecule antagonists: luciferase reporter qHTS assay (AID 1671198); further: nearly all actives have a fitted effect of over 50% in size; further: potency means the concentration at half of the fitted maximal effect
Method in brief: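 P450-Glo proluciferin substrate with CYP2C9 enzyme; 10 min RT preincubation, then NADPH regeneration 1 h at 37C; luciferin detection reagent 20 min RT, luminescence in relative luminescence units.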

[13] = target: Voltage-gated inwardly rectifying potassium channel KCNH2 (Homo sapiens) (UniProt Q12809); experiment: Human Ether-a-go-go-Related Gene (hERG) channel small molecule antagonists: fluorescence cell-based qHTS assay (AID 1671200);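 further: hERG-expressing U2OS cells given a thallium stimulus after FluxOR II dye loading; series mostly up to about 77 µM; nearly all actives have a fitted effect of over 50% in size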
Method in brief: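 Fluorescence at 540 nm emission (480 nm excitation) was recorded kinetically for 2 min at 1-second intervals once the thallium-containing stimulus reached cells previously loaded with FluxOR II dye.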

[14] = target: Cytochrome P450 3A4 (Homo sapiens) (UniProt P08684); experiment: Cytochrome P450 Family 3 Subfamily A Member 4 (CYP3A4) small molecule antagonists: luciferase reporter qHTS assay (AID 1671201); further: nearly all actives have a fitted effect of over 50% in size; further: potency means the concentration at half of the fitted maximal effect
Method in brief: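 qHTS, 1536-well. CYP3A4 + proluciferin substrate, cpd 10 min RT → NADPH regen 1 h RT → detection reagent 20 min → luminescence (RLU). Ketoconazole positive control.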

[15] = target: Cytochrome P450 2D6 (Homo sapiens) (UniProt P10635); experiment: Cytochrome P450 Family 2 Subfamily D Member 6 (CYP2D6) small molecule antagonists: luciferase reporter qHTS assay (AID 1671196); further: nearly all actives have a fitted effect of over 50% in size; further: potency means the concentration at half of the fitted maximal effect
Method in brief: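 CYP2D6 enzyme–substrate mix was held with compound for 10 min at room temperature, then NADPH regeneration solution was added and the reaction ran 1 h at room temperature. Luciferin product was detected by luminescence after 20 min with detection reagent.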

[16] = target: Cytochrome P450 1A2 (Homo sapiens) (UniProt P05177); experiment: Cytochrome P450 Family 1 Subfamily A Member 2 (CYP1A2) small molecule antagonists: luciferase reporter qHTS assay (AID 1671199); further: nearly all actives have a fitted effect of over 50% in size; further: potency means the concentration at half of the fitted maximal effect
Method in brief: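 Human CYP1A2 activity measured with a P450-Glo proluciferin substrate; compounds in DMSO preincubated 10 min at room temperature with enzyme-substrate mix, then NADPH regeneration system added for 1 h. Luciferin detection reagent, 20 min, luminescence read.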

[17] = target: Thyrotropin-releasing hormone receptor (Homo sapiens) (UniProt P34981); experiment: qHTS assay to identify small molecule agonists of the thyrotropin-releasing hormone receptor (TRHR) signaling pathway (AID 1346891; calls by dose curve; further: series mostly up to about 58 µM)
Method in brief: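 Cells: TRHR-Hek293, seeded and incubated 18 h. Dye loading: 2 h at 37 °C. Compound added from DMSO stock by pin tool. Read-out: kinetic calcium fluorescence over 3 min.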

[18] = target: Nuclear receptor subfamily 1 group I member 2 (Homo sapiens) (UniProt O75469); experiment: CYP3A4 induction through human pregnane X receptor (PXR) by small molecules, qHTS assay (AID 1346984); further: nearly all actives have a fitted effect of over 40% in size
Method in brief: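 DPX-2 cells (HepG2 co-transfected with PXR and CYP3A4 promoter-luciferase) treated with compounds 24 h at 37C; luciferin-IPA CYP3A4 substrate 3uM final added for 3 h, then One-Glo; luminescence read. qHTS format.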

[19] = target: Nuclear receptor subfamily 1 group I member 2 (Homo sapiens) (UniProt O75469); experiment: Human pregnane X receptor (PXR) activation by small molecules, qHTS assay (AID 1346985); further: nearly all actives have a fitted effect of over 40% in size
Method in brief: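 DPX-2 cells (HepG2 co-transfected with a PXR response element and a CYP3A4-promoter luciferase construct) were seeded at 2,000 per well, rested 5 hr at 37C, then exposed to DMSO-dissolved compounds for 24 hr. Activation was read as luciferase luminescence.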

Sequence of Nuclear receptor subfamily 1 group I member 2 (Homo sapiens) (O75469 whole entry, looked up): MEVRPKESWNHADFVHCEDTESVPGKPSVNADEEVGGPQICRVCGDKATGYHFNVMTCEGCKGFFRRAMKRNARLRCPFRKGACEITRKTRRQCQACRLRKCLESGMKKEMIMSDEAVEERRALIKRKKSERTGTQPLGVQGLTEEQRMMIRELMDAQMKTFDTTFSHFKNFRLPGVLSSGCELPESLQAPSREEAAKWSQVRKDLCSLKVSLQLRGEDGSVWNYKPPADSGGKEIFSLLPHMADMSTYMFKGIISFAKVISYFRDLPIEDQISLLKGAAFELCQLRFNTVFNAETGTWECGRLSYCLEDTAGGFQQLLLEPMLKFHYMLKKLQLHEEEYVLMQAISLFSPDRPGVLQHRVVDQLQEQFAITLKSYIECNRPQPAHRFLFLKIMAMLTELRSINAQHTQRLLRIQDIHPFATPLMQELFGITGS
Sequence of Cytochrome P450 2C9 (Homo sapiens) (P11712 whole entry, looked up): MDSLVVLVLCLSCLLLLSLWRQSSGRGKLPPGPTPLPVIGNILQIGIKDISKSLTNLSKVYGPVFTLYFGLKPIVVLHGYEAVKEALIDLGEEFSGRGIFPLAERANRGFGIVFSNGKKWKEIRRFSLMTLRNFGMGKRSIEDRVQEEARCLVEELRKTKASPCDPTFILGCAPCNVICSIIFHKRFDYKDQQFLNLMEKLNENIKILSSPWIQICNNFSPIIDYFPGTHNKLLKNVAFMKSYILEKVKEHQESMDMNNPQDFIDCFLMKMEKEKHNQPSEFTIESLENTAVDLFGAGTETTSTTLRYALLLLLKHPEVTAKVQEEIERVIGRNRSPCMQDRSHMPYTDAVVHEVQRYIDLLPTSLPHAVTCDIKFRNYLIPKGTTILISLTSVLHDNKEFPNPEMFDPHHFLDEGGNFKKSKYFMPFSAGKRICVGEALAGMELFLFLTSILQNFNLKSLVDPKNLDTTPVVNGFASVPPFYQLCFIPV
Sequence of Thyrotropin-releasing hormone receptor (Homo sapiens) (P34981 whole entry, looked up): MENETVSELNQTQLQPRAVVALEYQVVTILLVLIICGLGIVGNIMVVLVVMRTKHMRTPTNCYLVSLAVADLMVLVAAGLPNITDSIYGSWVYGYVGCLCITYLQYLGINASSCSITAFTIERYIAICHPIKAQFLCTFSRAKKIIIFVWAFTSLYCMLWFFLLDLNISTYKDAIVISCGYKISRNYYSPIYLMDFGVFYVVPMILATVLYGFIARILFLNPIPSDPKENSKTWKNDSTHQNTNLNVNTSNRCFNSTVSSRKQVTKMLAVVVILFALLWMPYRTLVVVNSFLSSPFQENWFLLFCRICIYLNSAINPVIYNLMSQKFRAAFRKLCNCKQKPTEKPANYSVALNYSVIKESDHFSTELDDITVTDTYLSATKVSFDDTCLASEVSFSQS
Sequence of Cytochrome P450 2D6 (Homo sapiens) (P10635 whole entry, looked up): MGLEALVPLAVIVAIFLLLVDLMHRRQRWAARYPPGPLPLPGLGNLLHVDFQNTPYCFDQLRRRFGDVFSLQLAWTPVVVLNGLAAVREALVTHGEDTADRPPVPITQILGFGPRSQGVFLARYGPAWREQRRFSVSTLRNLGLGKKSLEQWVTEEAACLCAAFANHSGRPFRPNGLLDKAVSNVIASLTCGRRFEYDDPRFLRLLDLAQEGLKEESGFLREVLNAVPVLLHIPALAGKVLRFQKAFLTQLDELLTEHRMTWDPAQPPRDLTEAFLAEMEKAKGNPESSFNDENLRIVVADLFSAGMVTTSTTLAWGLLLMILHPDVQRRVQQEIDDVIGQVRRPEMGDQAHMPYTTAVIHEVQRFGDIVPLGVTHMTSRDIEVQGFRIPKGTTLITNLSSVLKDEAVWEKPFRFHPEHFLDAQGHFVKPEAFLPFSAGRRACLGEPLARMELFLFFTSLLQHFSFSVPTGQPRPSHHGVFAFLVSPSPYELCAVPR
Sequence of Cytochrome P450 3A4 (Homo sapiens) (P08684 whole entry, looked up): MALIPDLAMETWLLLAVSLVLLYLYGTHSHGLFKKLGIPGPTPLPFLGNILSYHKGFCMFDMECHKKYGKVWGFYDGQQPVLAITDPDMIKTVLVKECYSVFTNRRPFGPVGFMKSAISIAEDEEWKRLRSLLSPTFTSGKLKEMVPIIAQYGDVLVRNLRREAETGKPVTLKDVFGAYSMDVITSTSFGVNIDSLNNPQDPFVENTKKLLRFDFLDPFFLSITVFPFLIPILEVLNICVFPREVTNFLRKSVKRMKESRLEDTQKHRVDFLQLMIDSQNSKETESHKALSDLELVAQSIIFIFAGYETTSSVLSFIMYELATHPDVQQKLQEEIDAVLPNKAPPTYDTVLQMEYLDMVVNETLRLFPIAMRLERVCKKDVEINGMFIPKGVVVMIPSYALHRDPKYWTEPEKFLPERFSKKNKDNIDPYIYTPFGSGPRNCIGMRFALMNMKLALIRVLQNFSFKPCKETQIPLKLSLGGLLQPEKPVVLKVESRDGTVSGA
Sequence of Voltage-gated inwardly rectifying potassium channel KCNH2 (Homo sapiens) (Q12809 whole entry, looked up): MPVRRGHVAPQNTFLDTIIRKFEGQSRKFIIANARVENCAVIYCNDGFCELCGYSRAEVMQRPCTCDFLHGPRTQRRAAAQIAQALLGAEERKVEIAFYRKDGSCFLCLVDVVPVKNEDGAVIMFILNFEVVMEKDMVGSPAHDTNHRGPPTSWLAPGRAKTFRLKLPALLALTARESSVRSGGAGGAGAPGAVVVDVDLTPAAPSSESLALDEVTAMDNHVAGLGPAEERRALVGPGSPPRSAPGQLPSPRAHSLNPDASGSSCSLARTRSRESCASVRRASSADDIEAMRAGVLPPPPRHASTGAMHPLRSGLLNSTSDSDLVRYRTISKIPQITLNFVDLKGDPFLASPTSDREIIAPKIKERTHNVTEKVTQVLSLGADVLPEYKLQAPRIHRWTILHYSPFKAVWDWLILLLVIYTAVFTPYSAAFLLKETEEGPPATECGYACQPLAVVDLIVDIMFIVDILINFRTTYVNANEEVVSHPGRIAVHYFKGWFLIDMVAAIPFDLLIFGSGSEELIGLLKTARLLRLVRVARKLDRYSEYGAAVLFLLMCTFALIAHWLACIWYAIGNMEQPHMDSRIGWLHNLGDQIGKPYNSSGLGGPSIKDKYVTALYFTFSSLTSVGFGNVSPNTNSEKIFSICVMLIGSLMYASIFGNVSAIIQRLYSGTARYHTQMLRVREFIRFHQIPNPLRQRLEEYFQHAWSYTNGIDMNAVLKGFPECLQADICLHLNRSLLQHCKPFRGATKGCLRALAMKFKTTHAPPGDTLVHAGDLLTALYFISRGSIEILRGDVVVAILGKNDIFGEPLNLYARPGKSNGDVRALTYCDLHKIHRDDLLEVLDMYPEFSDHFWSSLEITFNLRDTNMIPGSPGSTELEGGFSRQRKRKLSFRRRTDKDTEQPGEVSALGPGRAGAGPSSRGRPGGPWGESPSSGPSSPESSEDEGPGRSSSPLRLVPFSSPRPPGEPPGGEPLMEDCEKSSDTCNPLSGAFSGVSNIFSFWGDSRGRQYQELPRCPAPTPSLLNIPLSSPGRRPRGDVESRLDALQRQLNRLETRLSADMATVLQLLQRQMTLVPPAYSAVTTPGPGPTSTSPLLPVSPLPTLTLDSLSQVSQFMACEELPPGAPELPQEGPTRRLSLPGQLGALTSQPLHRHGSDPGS
Sequence of Cytochrome P450 1A2 (Homo sapiens) (P05177 whole entry, looked up): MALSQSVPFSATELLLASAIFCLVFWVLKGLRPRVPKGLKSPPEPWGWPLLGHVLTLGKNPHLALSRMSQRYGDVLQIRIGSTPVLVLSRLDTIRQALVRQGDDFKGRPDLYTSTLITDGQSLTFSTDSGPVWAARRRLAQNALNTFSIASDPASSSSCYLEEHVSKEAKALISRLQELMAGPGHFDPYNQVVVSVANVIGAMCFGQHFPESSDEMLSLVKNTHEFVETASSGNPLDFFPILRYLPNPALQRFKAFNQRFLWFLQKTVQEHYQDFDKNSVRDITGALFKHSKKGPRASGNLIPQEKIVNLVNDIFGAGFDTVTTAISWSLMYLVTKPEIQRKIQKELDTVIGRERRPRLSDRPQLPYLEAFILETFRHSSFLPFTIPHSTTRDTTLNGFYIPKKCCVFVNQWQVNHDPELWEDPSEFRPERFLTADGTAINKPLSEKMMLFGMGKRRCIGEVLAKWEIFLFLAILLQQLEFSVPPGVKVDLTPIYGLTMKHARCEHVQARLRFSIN
Sequence of Cytochrome P450 2C19 (Homo sapiens) (P33261 whole entry, looked up): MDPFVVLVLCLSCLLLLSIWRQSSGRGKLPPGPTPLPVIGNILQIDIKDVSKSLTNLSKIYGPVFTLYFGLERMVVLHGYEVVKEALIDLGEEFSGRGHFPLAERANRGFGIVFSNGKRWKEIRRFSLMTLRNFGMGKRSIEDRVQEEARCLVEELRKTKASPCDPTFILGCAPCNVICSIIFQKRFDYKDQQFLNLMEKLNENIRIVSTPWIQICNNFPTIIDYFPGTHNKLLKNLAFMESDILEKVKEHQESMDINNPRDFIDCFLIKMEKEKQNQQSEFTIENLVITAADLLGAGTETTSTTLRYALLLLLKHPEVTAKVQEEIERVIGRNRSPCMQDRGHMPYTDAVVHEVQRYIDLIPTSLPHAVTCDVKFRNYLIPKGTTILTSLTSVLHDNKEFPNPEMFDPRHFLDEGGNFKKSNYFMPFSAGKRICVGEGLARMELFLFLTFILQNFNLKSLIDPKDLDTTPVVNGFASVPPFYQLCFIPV

| SMILES | outcome [1] | outcome [2] | outcome [3] | outcome [4] | outcome [5] | outcome [6] | Potency [7] | outcome [8] | outcome [9] | Potency [10] | Potency [11] | Potency [12] | Potency [13] | Potency [14] | Potency [15] | Potency [16] | outcome [17] | Potency [18] | Potency [19] |
| --- | --- | --- | --- | --- | --- | --- | --- | --- | --- | --- | --- | --- | --- | --- | --- | --- | --- | --- | --- |
| CCCCOC(=O)[C@H](C)O | inactive | inactive | inactive | inactive | inactive | inactive | inactive | inactive | inactive | inactive | inactive | inactive | inactive | inactive |  |  |  |  |  |
| Cc1ccc(C(C)NC(=O)[C@@H](NC(=O)OC(C)C)C(C)C)cc1 (some centres not stated) | inactive | inactive | inactive | inactive | inactive | inactive | inactive | inactive | inactive | 21.6 µM (active) | 56.2 µM (active) | 31.6 µM (active) |  | 3.55 µM (active) | 35.5 µM (active) |  |  |  |  |
| O/N=C/C=N/O | inactive | inactive | inactive | inactive | inactive |  | inactive | inactive | inactive | inactive | inactive | inactive |  | inactive | 39.9 µM (active) | inactive |  |  |  |
| CC(C)OC(=O)CCC(=O)OC(C)C | inactive | inactive | inactive | inactive | inactive | inactive | inactive | inactive | inactive | inactive | inactive | inactive | inactive |  |  | inactive |  |  |  |
| C#CCN[C@@H]1CCc2ccccc21 | inactive | inactive | inactive |  | inactive | inactive | inactive | inactive | inactive | inactive | inactive | inactive | inactive |  | 27.5 µM (active) | 5.12 µM (active) | inactive | inactive | inactive |
| CC(=O)Nc1ccc(OC(=O)c2ccccc2OC(C)=O)cc1 | inactive | inactive | inactive | inactive | inactive | inactive | inactive | inactive | inactive | inactive | inactive | inactive | inactive |  |  |  |  | inactive | inactive |
| O=C[O][Al]([O]C=O)[O]C=O | inactive | inactive | inactive | inactive | inactive |  | inactive | inactive |  | inactive | inactive | inactive | inactive | inactive | inactive |  | inactive |  |  |
| CN(C)CC/C=C1/c2ccccc2COc2ccc(CC(=O)O)cc21 | inactive | inactive | inactive | inactive | inactive |  |  | inactive | inactive | inactive | inactive | inactive |  | inactive |  | inactive | inactive | inactive | inactive |
| C=CC/C=C/C | inactive | inactive | inactive | inactive | inactive |  | inactive | inactive | inactive | inactive | inactive | inactive | inactive | inactive |  |  | inactive |  |  |
| CCCCCCCCCCCCCCC(=O)NC(CO)CCCCCCCCCCCCCC (configuration not stated) | inactive | inactive | inactive | inactive | inactive |  | inactive | inactive | inactive | inactive | inactive | inactive | inactive | inactive | inactive |  | inactive |  |  |
| O=C(O)CONC(=O)c1ccccc1 | inactive | inactive | inactive | inactive | inactive | inactive | inactive | inactive | inactive | inactive | inactive | inactive | inactive | inactive |  | inactive |  |  |  |
| C/C=C(\C)C(=O)OCCc1ccccc1 | inactive | inactive | inactive | inactive | inactive | inactive | inactive | inactive |  | inactive | 39.9 µM (active) |  | inactive |  | inactive | 39.9 µM (active) |  |  |  |
| O=C(O)c1cc2ccccc2nc1C(=O)O | inactive | inactive | inactive | inactive | inactive | inactive | inactive | inactive | inactive | inactive | inactive | inactive | inactive | inactive | inactive |  |  |  |  |
| CCOc1cccc(N)c1 | inactive | inactive | inactive | inactive | inactive | inactive | inactive | inactive |  | inactive | 6.3 µM (active) | 7.93 µM (active) |  | 2.23 µM (active) |  | 35.4 µM (active) |  |  |  |
